Whole data set: some 39,000 sequences, median “fluorescence intensity (a.u.)” near 4,300, cut for the highest 2% near 39,000. The full list was thinned out, with the highest values kept by preference.
Each sequence was assayed against T1, OsSMF1 (Oryza sativa, UniProt Q6ZLB0 1-436) (assay: protein-binding microarray (RPBM); PBS, 2% BSA, 51.3 ng/ul salmon testes DNA, 50 uM zinc acetate, 200 nM TF, 25 C, 1 h; high values mean tight binding). Details: protein: recombinant; tags: N-terminal polyhistidine and DsRed monomer fusion (pET32a); chain copies: 2; label: CyDye5-dUTP incorporated in the synthesized complementary strand; 3' TTTTT single-stranded linker to array surface; dsDNA, one strand shown.
T1 sequence: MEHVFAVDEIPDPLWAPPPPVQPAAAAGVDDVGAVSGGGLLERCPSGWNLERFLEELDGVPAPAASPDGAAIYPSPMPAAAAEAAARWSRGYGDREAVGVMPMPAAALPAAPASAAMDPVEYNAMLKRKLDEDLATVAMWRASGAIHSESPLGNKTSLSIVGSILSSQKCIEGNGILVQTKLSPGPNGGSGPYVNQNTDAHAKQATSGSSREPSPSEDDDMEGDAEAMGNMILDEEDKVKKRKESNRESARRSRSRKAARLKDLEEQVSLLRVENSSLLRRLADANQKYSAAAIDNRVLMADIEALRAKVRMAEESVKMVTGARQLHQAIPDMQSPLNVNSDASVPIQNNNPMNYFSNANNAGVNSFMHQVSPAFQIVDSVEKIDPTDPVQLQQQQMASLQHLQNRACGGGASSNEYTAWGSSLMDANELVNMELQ
Summary of the method: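 Transcription factors were each fused at the N-terminus to a polyhistidine tag plus DsRed and expressed in E. coli BL21-CodonPlus before Ni–NTA purification. Binding to a double-stranded custom Agilent array was carried out with 200 nM protein at 25 °C for 1 h in PBS, 2% BSA, salmon testes DNA and 50 µM zinc acetate. The binding signal is per-feature fluorescence intensity, in arbitrary units, on an Axon 4000B scanner.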

Row | Sequence | binding signal
1 | ATTTCATCCTTATTAGGGCCTATTTGGAGCATTGGCAGGGCGGAGTCACCTAGTGCAG | 3750 fluorescence intensity (a.u.)
2 | ACAGGCATAGAGGCTGCTGACACACACCATCCGATCTGTCCGGAGTCACCTAGTGCAG | 4990 fluorescence intensity (a.u.)
3 | TCACTGCGTGCATGTATGTACGTGGATTGTCCAATTACAACGGAGTCACCTAGTGCAG | 3300 fluorescence intensity (a.u.)
4 | ACACCATGCGTATGATGCAATACCTATTGACTCCATTGAACGGAGTCACCTAGTGCAG | 3380 fluorescence intensity (a.u.)
5 | GAGGGCGGTTTTGCTGATGTGGCGTTGACGTGGCGATGTTCGGAGTCACCTAGTGCAG | 27700 fluorescence intensity (a.u.)
6 | TTTTAAGGGGCAAATCTTACCAACTTTTACTAGCGTGTCACGGAGTCACCTAGTGCAG | 3680 fluorescence intensity (a.u.)
7 | TCCCTTGACGGTTTTGGCTGACGTGGCGCCTAGGTGGCTACGGAGTCACCTAGTGCAG | 30000 fluorescence intensity (a.u.)
8 | CTTGGCCCAGAAACAACACACACACTCAAATCTGGATCCACGGAGTCACCTAGTGCAG | 3790 fluorescence intensity (a.u.)
9 | CATTCCCCTCTCCCCAATTTACCATACACACATGGATGTACGGAGTCACCTAGTGCAG | 3640 fluorescence intensity (a.u.)
10 | CAAAAGCCTCGCCGCGCACCACCACCCAGCTCTCTCCACTCGGAGTCACCTAGTGCAG | 3640 fluorescence intensity (a.u.)
11 | GGGCGGCGACGACGGTCACGGCGGACAAGGGCGGCGGCAACGGAGTCACCTAGTGCAG | 3160 fluorescence intensity (a.u.)
12 | GCAGTATATGTGTGTGTGCTTTCTTTTGGGATAGAGTCTGCGGAGTCACCTAGTGCAG | 3460 fluorescence intensity (a.u.)
13 | AATGCTAAGGGACAACGTCAGCGGGTTAGTGCAAGGTAAGCGGAGTCACCTAGTGCAG | 6630 fluorescence intensity (a.u.)
14 | CAGGTACTTAACTTTAGTCCCTGTCTTTAGACACTAATTTCGGAGTCACCTAGTGCAG | 5100 fluorescence intensity (a.u.)
15 | TGTGAATTGCATCAACCGAAAAGTAGATATTGGAGTATTTCGGAGTCACCTAGTGCAG | 65500 fluorescence intensity (a.u.)
16 | GGCAAATCGGTAATTGCCATGTCACAAGAGTGGCAAATAGCGGAGTCACCTAGTGCAG | 8900 fluorescence intensity (a.u.)
17 | CCACGCTATCCCATGCGATTCGAGAAGGTTCCACACACACCGGAGTCACCTAGTGCAG | 41300 fluorescence intensity (a.u.)
18 | GTCGTGCTAGCTCGATCCATTTCCTACGTGTGCACCAAACCGGAGTCACCTAGTGCAG | 5810 fluorescence intensity (a.u.)
19 | CTGGGCAAAATCTCTCCCATACATACACTACAGCGGCGAACGGAGTCACCTAGTGCAG | 3290 fluorescence intensity (a.u.)
20 | CAGACCAGGGTTACTCTCCTCAACATTCTTAGCTCATAGACGGAGTCACCTAGTGCAG | 47700 fluorescence intensity (a.u.)
21 | GGTCAAGAGCGCATCCAGCATGTCGTCGTGTACCTGACCGCGGAGTCACCTAGTGCAG | 3720 fluorescence intensity (a.u.)

Row | Sequence | binding signal
22 | AGCACTACTCCAACGCAGCAACCAACACGTACCTCCACATCGGAGTCACCTAGTGCAG | 6420 fluorescence intensity (a.u.)
23 | TTTCTGTGACGGCCCGCGTAGCTTCGGAGGAAGCGACCACCGGAGTCACCTAGTGCAG | 47700 fluorescence intensity (a.u.)
24 | TATCAAAATCCACTGCAACATTTAATACATACATAGTGAACGGAGTCACCTAGTGCAG | 21300 fluorescence intensity (a.u.)
25 | GATGTACTCGAGTATCTTCCCCTTCCTAGTTCCTTCCCTTCGGAGTCACCTAGTGCAG | 13900 fluorescence intensity (a.u.)
26 | CGTGTTCGATTCCGCTGCTATCCACGTCGCTACGCGCCACCGGAGTCACCTAGTGCAG | 7020 fluorescence intensity (a.u.)
27 | ACAAGAGCCAGCGCGGCGTGTGTGCGCGATTTCTCTCTTCCGGAGTCACCTAGTGCAG | 3210 fluorescence intensity (a.u.)
28 | ATTAGATTTACCGCAAACAATGACGTCCTCCCTGCCTGGACGGAGTCACCTAGTGCAG | 4900 fluorescence intensity (a.u.)
29 | TACAGTATGTTGTGGAAGGCCTTTGAATTATATTGCATTACGGAGTCACCTAGTGCAG | 49000 fluorescence intensity (a.u.)
30 | CAAACCACAGTGTTCCACGTCATCATCAATTGACAGCCGTCGGAGTCACCTAGTGCAG | 37800 fluorescence intensity (a.u.)
31 | CGATCTATCTTAGTTCATTCGCTGCAAATCCGACGCCTGACGGAGTCACCTAGTGCAG | 3240 fluorescence intensity (a.u.)
32 | TTGTAAGCTCAGCCTAGATAGAGTGAAGATATTTTATTGGCGGAGTCACCTAGTGCAG | 49700 fluorescence intensity (a.u.)
33 | TGTAAACTTTTATGATCATTTAGGAGCTCTGGACAGTAATCGGAGTCACCTAGTGCAG | 18200 fluorescence intensity (a.u.)
34 | CGTCGCCGTCGCCTCGCCTCGTCACGGCCGCCTCCGCCATCGGAGTCACCTAGTGCAG | 7920 fluorescence intensity (a.u.)
35 | CACTCAAAATCTCTTTCGTGTCCACCTCACCTTGCACCACCGGAGTCACCTAGTGCAG | 4870 fluorescence intensity (a.u.)
36 | CGTCGGCGGCGGCGGAGGGGAGGACGACGTGGTCGACCTCCGGAGTCACCTAGTGCAG | 3590 fluorescence intensity (a.u.)
37 | AACTGCAGCAATATCACTCCCTCCAAATCAGCACATGCATCGGAGTCACCTAGTGCAG | 3560 fluorescence intensity (a.u.)
38 | CAATCCCACCTCGCGCGATGACTCCGCACCCGCCCCACCTCGGAGTCACCTAGTGCAG | 7260 fluorescence intensity (a.u.)
39 | CGGCGAGGCGAACTCAACGGGTACGCAAAGCGAAGAGGAGCGGAGTCACCTAGTGCAG | 45600 fluorescence intensity (a.u.)
40 | CTTCACTAAGGTCATCGTCGTGCCTTCCTCGTCCTCCTCCCGGAGTCACCTAGTGCAG | 43800 fluorescence intensity (a.u.)
41 | AAGCGCACGCACACATATGCCACGCATTGACGCATGGCACCGGAGTCACCTAGTGCAG | 5630 fluorescence intensity (a.u.)
42 | ACCGACGTTTAATCCCTGAGAGCCAGCCGTTGGCTGTGTACGGAGTCACCTAGTGCAG | 65500 fluorescence intensity (a.u.)
